The results in this text go back to PubChem BioAssay (EPA / NIEHS).

Molecules are shown by their SMILES. Calls of active or inactive are those of the source. Rule for the calls: active = hit-call score of the fitted dose curve at least 0.9, where 1 is the maximum; inconclusive = response in the unintended direction; inactive = score below 0.9.

Chain of Estrogen receptor (Homo sapiens) (P03372 whole entry, looked up, the tested form may be a part): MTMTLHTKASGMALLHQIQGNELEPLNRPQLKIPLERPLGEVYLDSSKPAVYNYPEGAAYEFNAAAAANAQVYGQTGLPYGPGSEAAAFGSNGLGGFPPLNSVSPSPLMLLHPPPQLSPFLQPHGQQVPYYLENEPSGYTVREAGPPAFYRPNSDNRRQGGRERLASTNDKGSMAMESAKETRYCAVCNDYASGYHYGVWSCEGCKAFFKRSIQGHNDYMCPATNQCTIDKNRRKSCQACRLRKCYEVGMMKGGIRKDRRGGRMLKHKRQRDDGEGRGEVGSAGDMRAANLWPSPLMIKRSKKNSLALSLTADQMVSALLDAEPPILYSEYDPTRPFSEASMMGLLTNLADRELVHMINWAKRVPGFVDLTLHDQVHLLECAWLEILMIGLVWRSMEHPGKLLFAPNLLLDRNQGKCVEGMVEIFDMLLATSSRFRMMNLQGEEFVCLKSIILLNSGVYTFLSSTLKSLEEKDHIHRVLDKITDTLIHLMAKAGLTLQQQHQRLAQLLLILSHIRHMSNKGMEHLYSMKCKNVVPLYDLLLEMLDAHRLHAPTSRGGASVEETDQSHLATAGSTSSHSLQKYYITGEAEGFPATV

The assay concerns the target Estrogen receptor (Homo sapiens) (UniProt P03372). The assay can be described thus: OT_ER_ERaERa_1440: Odyssey Thera (OT) 24-hour HEK293T Protein-Complementation Assay for Estrogen Receptor-alpha/-alpha Homodimer (AID 2283349).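 Note: hits raise fluorescence above DMSO for agonists and antagonists alike.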 On the procedure:
OT_ER_ERaERa_1440 is a cell-based assay that uses HEK293T, a human kidney cell line, with measurements taken at 24 hours after chemical dosing in a 384-well plate.OT_ER_ERaERa_1440 is one of one assay component(s) measured or calculated from the OT_ER_ERaERa_1440 assay. It is designed to make measurements of protein fragment complementation, a form of binding reporter, as detected with fluorescence intensity signals by Protein-fragment Complementation technology.Data from the assay component OT_ER_ERaERa_1440 was analyzed into 1 assay endpoint. This assay endpoint, OT_ER_ERaERa_1440, was analyzed in the positive analysis fitting direction relative to DMSO as the negative control and baseline of activity. Using a type of binding reporter, measures of receptor for gain-of-signal activity can be used to understand the binding at the pathway-level as they relate to the gene ESR1. Furthermore, this assay endpoint can be referred to as a primary readout, because the performed assay has only produced 1 assay endpoint. To generalize the intended target to other relatable targets, this assay endpoint is annotated to the nuclear receptor intended target family, where the subfamily is steroidal.
Protein-fragment complementation assay, or PCA, is a method for the identification and quantification of protein-protein interactions. In the PCA, the proteins of interest ("bait" and "prey") are each covalently linked to fragments of a third protein (e.g. DHFR, which acts as a "reporter"). Interaction between the bait and the prey proteins brings the fragments of the reporter protein in close proximity to allow them to form a functional reporter protein whose activity can be measured. The OT ER alpha / ER alpha assay is a homodimer PCA of the ligand binding domain (amino acids 310-547) of human ER alpha stably expressed in HEK293T cells. […] Fluorescent signal in the basal state of the assay is very low and is primarily punctuate and cytoplasmic. Modulation of this assay is quantified as an increase in mean fluorescence intensity in the nucleus (for agonists) or in the nucleus and cytoplasm (antagonists) relative to vehicle controls, and can be quantified on a high content imaging device or a laser scanning cytometer. The latter instrument is favored for this assay because of the rapid mode of data acquisition, the ability to acquire data from the entire cell population in a well (as opposed to a fraction of the well on the high content devices) and the larger dynamic range typically achieved with this instrument. To assess sensitivity of the ER alpha/ER alpha LBD assay to ligand, cells were treated with the ER agonist 17 beta-estradiol (E2) in 10-point concentration- response format for 24 hours and monitored response on a laser scanning plate cytometer (Acumen eX3; TTP Lab Tech).
Consider `CCC[CH2][Sn]([CH2]CCC)([CH2]CCC)[O]C(=O)c1ccccc1`, for which the molecule was classed as inactive.

Consider `CCC(C)(C)c1ccc(O)c(C(C)(C)CC)c1`, for which the call was inactive.

For `O=[N+]([O-])c1ccc(O)c([N+](=O)[O-])c1`, the call was inactive.

As for `NC(=O)O`, the molecule was called inactive.

With `OCC(O)CCl` (stereo not given), the result was inactive.

Consider `CCCCCCCCSC(=O)Oc1cc(Cl)nnc1-c1ccccc1`, for which the outcome was inactive.

Turning to `COP(=O)(OC)O/C(=C\Cl)c1cc(Cl)c(Cl)cc1Cl`, the molecule was called inactive.

For `CC(C)(c1ccccc1)c1ccc(O)c(C(C)(C)c2ccccc2)c1`, the molecule was called inactive.

In the case of `Cc1ccc(N)cc1Cl`, the call was inactive.

Usually AC50 stands for the concentration giving half of the maximal activity seen. In the case of `O=C(OC1CCCCC1)c1ccccc1C(=O)OC1CCCCC1`, the AC50 is 23.9 µM (active).

On to `ClC1(Cl)C2(Cl)C3(Cl)C4(Cl)C(Cl)(Cl)C5(Cl)C3(Cl)C1(Cl)C5(Cl)C24Cl` (stereo not given), for which the result was inactive.

On to `N#CN=C(N)N`, for which the result was inactive.

`CCOC(=O)Nc1cccc(OC(=O)Nc2ccccc2)c1`: the call was inactive.

Turning to `C[C@H]1CCCC(=O)CCC/C=C/c2cc(O)cc(O)c2C(=O)O1`, the AC50 was 0.46 µM (active).

`Cc1ccc2ccccc2c1C`: the result was inactive.

Turning to `C=CC#N`, the outcome was inactive.

In the case of `CC(=O)c1cc(C(C)(C)C)cc2c1CCC2(C)C`, the outcome was inactive.

Consider `CCCCOCCOC(C)=O`, for which the molecule was called inactive.

`O=C1C(Cl)=C(Cl)C(=O)c2ccccc21`: the AC50 was 11.9 µM (active).

Consider `CC(=O)C=C(C)C`, for which the AC50 is 26.6 µM (active).

On to `ClC(Cl)=C(Cl)C(Cl)=C(Cl)Cl`, for which the molecule was called inactive.

`[O-][Cl+2]([O-])O`: the result was inactive.

Turning to `CC(C#N)CCC#N` (stereo not given), the outcome was inactive.

Turning to `CCOP(=S)(OCC)SCSP(=S)(OCC)OCC`, the result was inactive.

`CC(C)c1cccc(C(C)C)c1O`: the result was inactive.

`CC1(C)Cc2cccc(O)c2O1`: the call was inactive.

Turning to `COc1cc(OC)nc(NC(=O)NS(=O)(=O)c2ncccc2C(=O)N(C)C)n1`, the result was inactive.

For the molecule `CC(C)OC(=O)Nc1ccccc1`, the molecule was called inactive.

For the molecule `CNC(=O)O/N=C/C(C)(C)S(C)=O` (stereo not given), the molecule was called inactive.

Consider `Clc1nc(Cl)nc(Cl)n1`, for which the molecule was called inactive.

As to `O=S(=O)(c1ccc(Cl)cc1)c1ccc(Cl)cc1`, the outcome was inactive.

Turning to `CCC(=O)C(CC(C)N(C)C)(c1ccccc1)c1ccccc1` (stereo not given), the molecule was classed as inactive.

On to `CC(C)C1CCC(Cc2ccc(Cl)cc2)C1(O)Cn1cncn1` (stereo not given), for which the molecule was classed as inactive.

As for `Cl/C=C/Cl`, the call was inactive.

`COP(=O)(OC)OC`: the call was inactive.

With `OCc1ccco1`, the call was inactive.

As to `NNC(=S)NN`, the result was inactive.

In the case of `Cn1sc(Cl)cc1=O`, the call was inactive.

`O=C(Nc1ccc2[nH]ccc2c1)c1cc2cc(F)ccc2n1Cc1cccc(F)c1`: the outcome was inactive.

Turning to `CCC[CH2][Sn]([Cl])([Cl])[Cl]`, the outcome was inactive.
